Our source for the outcome and AC50 values is PubChem BioAssay (EPA / NIEHS).

A short description of assay [1]: ATG_CRE_CIS: Attagene CIS-FACTORIAL HepG2 Assay for human cAMP Responsive Element (CRE) binding protein 3 (AID 2282926). The conditions noted are these: HepG2 CRE cis-reporter, Attagene multiplexed mRNA; actives raise or lower the signal. In outline: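 HepG2 cells transiently transfected with cis-element-driven multiple reporter transcription units; CRE reporter mRNA measured 24 h after dosing by RT-PCR, 6-FAM labelling, HpaI digestion and capillary electrophoresis. Bidirectional fit versus DMSO baseline.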

Assay [2] addresses CCAAT/enhancer-binding protein beta (Homo sapiens) (UniProt P17676). Briefly: ATG_C_EBP_CIS: Attagene CIS-FACTORIAL HepG2 Assay for human CCAAT/Enhancer Binding Protein (C/EBP) beta (AID 2282927). Particulars: HepG2 Attagene cis-factorial transcription factor reporter; actives raise or lower the signal. In outline:
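RT-PCR/capillary electrophoresis fluorescence of reporter mRNA, 24 h post-dose, in HepG2 cells carrying transfected cis-promoter reporter units. Bidirectional curve fitting against DMSO baseline captures gain or loss of signal.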

Assay [3] in a line: ATG_CMV_CIS: Attagene CIS-FACTORIAL HepG2 Assay for human CMV (Internal Marker) (AID 2282928).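 Further: endpoint acts as a background internal control marker rather than a target.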 The conditions noted are these: HepG2 CMV promoter reporter, transcription factor profiling; actives raise or lower the signal. In outline:
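Endogenous transcription factor activity read in HepG2 via transfected cis-promoter reporter units. After 24 h dosing, reporter mRNA measured by RT-PCR/capillary electrophoresis; gain or loss of signal fit relative to DMSO.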

Assay [4] in a line: ATG_DR4_LXR_CIS: Attagene CIS-FACTORIAL HepG2 Assay for human Liver X Receptor (LXR), DR4 submotif (AID 2282929). The conditions noted are these: HepG2 Attagene DR4 cis-reporter, mRNA transcription; actives raise or lower the signal. In outline: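 After transient transfection with multiplexed cis-promoter reporter units, HepG2 cells received test chemicals for 24 h. Reporter mRNA induction, detected by fluorescence after RT-PCR and capillary electrophoresis, was scored relative to DMSO.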

The nature of assay [5]: ATG_AP_1_CIS: Attagene CIS-FACTORIAL HepG2 Assay for human Activator Protein 1 (AP-1) (AID 2282931). The conditions noted are these: HepG2 Attagene cis-factorial AP-1 reporter mRNA; actives raise or lower the signal. In outline:
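After 24 h incubation with test chemical, RNA from transfected HepG2 cells was reverse-transcribed, amplified, fluorescently labelled and digested before capillary electrophoresis. Reporters were driven by cis-regulatory promoters; activity fitted bidirectionally versus DMSO.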

The nature of assay [6]: ATG_BRE_CIS: Attagene CIS-FACTORIAL HepG2 Assay for human Bone Morphogenetic Protein (BMP) Response Element (BRE) (AID 2282933). The conditions noted are these: HepG2 BMP response element reporter, Attagene transcription factor profiling; actives raise or lower the signal. In outline:
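Gain- or loss-of-signal was derived by bidirectional fitting against DMSO controls. The signal came from reporter mRNA, measured by RT-PCR and capillary electrophoresis, in HepG2 cells transiently carrying multiple reporter units and dosed for 24 h.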

The nature of assay [7]: ATG_E_Box_CIS: Attagene CIS-FACTORIAL HepG2 Assay for human Enhancer Box (E-box) (AID 2282936). Particulars: HepG2 E-box cis-reporter transcription, actives raise or lower the signal. In outline: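 HepG2 cells transiently transfected with multiplexed cis-element reporter units sensing endogenous transcription factor activity; 24 h compound exposure. Reporter mRNA measured by RT-PCR, 6-FAM primer extension, HpaI digestion and capillary electrophoresis; bidirectional fit versus DMSO.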

Assay [8] is described as follows: ATG_M_19_CIS: Attagene CIS-FACTORIAL HepG2 Assay for M19 Transcription Factor (Internal Marker) (AID 2282939). Particulars: HepG2 Attagene CIS-FACTORIAL M19 internal marker reporter; actives raise or lower the signal. In outline:
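Following a 24 h exposure, RNA from transfected HepG2 cells was reverse-transcribed, PCR-amplified with reporter-specific primers, end-labelled with 6-FAM and HpaI-digested before capillary separation. Values represent gain or loss versus DMSO.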

The nature of assay [9]: ATG_GATA_CIS: Attagene CIS-FACTORIAL HepG2 Assay for human GATA Binding Protein (AID 2282944). Particulars: HepG2 GATA cis-element reporter, Attagene multiplex mRNA; actives raise or lower the signal. In outline: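 DMSO serves as negative control and baseline for bidirectional fitting of reporter mRNA changes. HepG2 cells bearing transiently transfected cis-promoter reporters were exposed 24 h; transcripts detected via RT-PCR and capillary electrophoresis.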

Assay [10] can be described thus: ATG_ISRE_CIS: Attagene CIS-FACTORIAL HepG2 Assay for human Interferon Regulatory Factor 1 (IRF1) binding to an Interferon-Stimulated Response Element (ISRE) (AID 2282948). The conditions noted are these: HepG2 ISRE cis-reporter (Attagene), mRNA transcription readout; actives raise or lower the signal. In outline: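 Transfected HepG2 (multiple reporter transcription units, cis elements) dosed 24 h. RNA → oligo(dT) RT → PCR → 6-FAM primer extension → HpaI → CE. DMSO = negative control/baseline.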

The nature of assay [11]: ATG_M_32_CIS: Attagene CIS-FACTORIAL HepG2 Assay for M32 Transcription Factor (Internal Marker) (AID 2282949).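 Further: background control marker of the multiplexed CIS panel rather than a real target.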 The conditions noted are these: HepG2 Attagene cis-factorial M32 reporter, mRNA; actives raise or lower the signal. In outline: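 Internal background marker read-out: RT-PCR/capillary electrophoresis fluorescence of reporter transcripts from transiently transfected HepG2 cells after 24 h chemical exposure. Activity fitted bidirectionally relative to DMSO negative control.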

Assay [12] can be described thus: ATG_M_06_CIS: Attagene CIS-FACTORIAL HepG2 Assay for M06 Transcription Factor (Internal Marker) (AID 2282950). The conditions noted are these: HepG2 Attagene CIS-FACTORIAL M06 internal marker reporter; actives raise or lower the signal. In outline: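 Fluorescence-labelled RT-PCR products from cis-promoter reporter units, cut with HpaI and resolved by capillary electrophoresis, give the signal. Cells are human HepG2, dosed for 24 h. Serves as background control, fitted relative to DMSO.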

Assay [13] in a line: ATG_MRE_CIS: Attagene CIS-FACTORIAL HepG2 Assay for human Metal Responsive Element (MRE) (AID 2282954). The conditions noted are these: HepG2 MRE cis-reporter transcription, Attagene multiplex; actives raise or lower the signal. In outline:
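HepG2 cells transiently transfected with multiple cis-element reporter units measure endogenous MTF1-driven transcription. After 24 h compound exposure, reporter mRNA is quantified by RT-PCR with 6-FAM labelling, HpaI digestion and capillary electrophoresis; bidirectional fits versus DMSO.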

Assay [14] has as its target Paired box protein Pax-6 (Homo sapiens) (UniProt P26367). Briefly: ATG_Pax6_CIS: Attagene CIS-FACTORIAL HepG2 Assay for human Paired Box 6 (PAX6) (AID 2282956). Particulars: HepG2 CIS-FACTORIAL PAX6 reporter transcription, RNA readout; actives raise or lower the signal. In outline:
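Transient MRTU transfection of HepG2 → compound exposure 24 h → TriZol RNA, oligo(dT) RT → PCR, 6-FAM primer extension, HpaI cut → capillary electrophoresis; activity fitted both directions against DMSO.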

Assay [15] can be described thus: ATG_PXRE_CIS: Attagene CIS-FACTORIAL HepG2 Assay for human Pregnane X Receptor Element (PXRE) (AID 2282957). Particulars: HepG2 Attagene CIS-FACTORIAL PXRE reporter, mRNA; actives raise or lower the signal. In outline: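 HepG2 cells transiently transfected with cis-element-driven multiplexed reporter units; after 24 h chemical exposure, reporter mRNA measured by RT-PCR, 6-FAM labelling, HpaI digestion and capillary electrophoresis. Bidirectional fitting relative to DMSO.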

Assay [16] in a line: ATG_Sox_CIS: Attagene CIS-FACTORIAL HepG2 Assay for human SRY-box transcription factor (SOX) (AID 2282960). The conditions noted are these: HepG2 Attagene cis-factorial SOX reporter, mRNA; actives raise or lower the signal. In outline:
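Using transiently transfected HepG2 cells, reporter transcription driven by cis elements was assessed 24 h after dosing. Signal was fluorescence of capillary-separated RT-PCR products, with DMSO defining baseline activity.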

For assay [17], the target named is Transcription factor Sp1 (Homo sapiens) (UniProt P08047). The experiment in a line: ATG_Sp1_CIS: Attagene CIS-FACTORIAL HepG2 Assay for human Specificity Protein 1 (Sp1) (AID 2282961). The conditions noted are these: HepG2 Sp1 cis-reporter transcription, actives raise or lower the signal. In outline: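 After transient transfection of HepG2 cells with cis-promoter reporter units and 24 h chemical treatment, reporter transcripts were quantified by RT-PCR and capillary electrophoresis fluorescence. Gain- and loss-of-signal fitted against DMSO.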

A short description of assay [18]: ATG_TA_CIS: Attagene CIS-FACTORIAL HepG2 Assay for human TA Basal Promoter (AID 2282964). The conditions noted are these: HepG2 Attagene CIS-factorial TA basal promoter reporter; actives raise or lower the signal. In outline: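 Multiplexed mRNA reporter assay, HepG2, 24 h. Reporter cDNA amplified, 6-FAM primer-extended, HpaI-cut, CE-sized; DMSO = negative control and baseline.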

A short description of assay [19]: ATG_TCF_b_cat_CIS: Attagene CIS-FACTORIAL HepG2 Assay for human T-Cell-Factor with beta-catenin (TCF/b-cat) (AID 2282965). The conditions noted are these: HepG2 TCF/beta-catenin cis-reporter transcription, actives raise or lower the signal. In outline: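 HepG2 cells transiently transfected with multiple cis-promoter-regulated reporter transcription units, so endogenous transcription factor activity is measured. Reporter mRNA read 24 hours after dosing by RT-PCR, fluorescent labelling and capillary electrophoresis; bidirectional fitting against DMSO.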

Assay [20] can be described thus: ATG_TAL_CIS: Attagene CIS-FACTORIAL HepG2 Assay for human TAL Basal Promoter (AID 2282966).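 Further: background control endpoint measuring basal TAL promoter reporter mRNA not a specific factor.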 The conditions noted are these: HepG2 Attagene cis-factorial TAL promoter reporter; actives raise or lower the signal. In outline:
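HepG2 cells transiently transfected with multiplexed cis-promoter reporter units, dosed 24 h. Reporter mRNA quantified by RT-PCR, 6-FAM labelling, HpaI digestion and capillary electrophoresis; TAL basal promoter serves as background control, fitted bidirectionally versus DMSO.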

Activity calls are given as the source filed them. How the source made its calls: active means hit-call score of the fitted dose curve at least 0.9, where 1 is the maximum; inactive means score below 0.9.

Chain of CCAAT/enhancer-binding protein beta (Homo sapiens) (P17676 whole entry, looked up): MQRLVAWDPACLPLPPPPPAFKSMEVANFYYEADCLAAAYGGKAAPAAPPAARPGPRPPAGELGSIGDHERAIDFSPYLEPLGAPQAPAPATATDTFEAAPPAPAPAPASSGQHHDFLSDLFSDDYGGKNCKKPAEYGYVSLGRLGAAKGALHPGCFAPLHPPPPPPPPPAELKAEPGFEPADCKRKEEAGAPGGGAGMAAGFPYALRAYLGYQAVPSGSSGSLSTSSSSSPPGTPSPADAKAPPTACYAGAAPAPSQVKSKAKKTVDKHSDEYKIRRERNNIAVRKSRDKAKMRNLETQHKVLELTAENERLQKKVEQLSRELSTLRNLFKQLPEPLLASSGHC
Chain of Transcription factor Sp1 (Homo sapiens) (P08047 whole entry, looked up): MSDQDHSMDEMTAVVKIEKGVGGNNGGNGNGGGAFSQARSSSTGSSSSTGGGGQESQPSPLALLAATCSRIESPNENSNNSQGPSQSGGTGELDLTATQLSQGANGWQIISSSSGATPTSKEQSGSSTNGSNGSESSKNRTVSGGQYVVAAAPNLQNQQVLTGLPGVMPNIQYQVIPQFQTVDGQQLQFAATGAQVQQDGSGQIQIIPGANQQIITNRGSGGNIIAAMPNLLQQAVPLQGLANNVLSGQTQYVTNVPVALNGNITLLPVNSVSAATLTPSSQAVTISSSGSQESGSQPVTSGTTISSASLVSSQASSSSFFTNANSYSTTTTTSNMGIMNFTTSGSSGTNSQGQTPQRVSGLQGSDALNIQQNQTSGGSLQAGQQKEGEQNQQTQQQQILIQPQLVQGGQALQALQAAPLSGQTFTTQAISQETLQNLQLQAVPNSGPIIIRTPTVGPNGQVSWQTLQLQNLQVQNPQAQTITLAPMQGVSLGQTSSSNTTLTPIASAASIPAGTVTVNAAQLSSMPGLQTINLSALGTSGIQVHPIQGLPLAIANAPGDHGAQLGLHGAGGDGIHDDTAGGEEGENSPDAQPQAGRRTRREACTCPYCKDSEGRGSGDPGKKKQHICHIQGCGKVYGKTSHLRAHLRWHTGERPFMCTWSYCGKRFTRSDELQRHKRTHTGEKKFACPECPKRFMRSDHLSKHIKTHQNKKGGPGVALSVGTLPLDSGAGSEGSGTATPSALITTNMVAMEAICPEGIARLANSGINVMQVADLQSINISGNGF
Chain of Paired box protein Pax-6 (Homo sapiens) (P26367 whole entry, looked up): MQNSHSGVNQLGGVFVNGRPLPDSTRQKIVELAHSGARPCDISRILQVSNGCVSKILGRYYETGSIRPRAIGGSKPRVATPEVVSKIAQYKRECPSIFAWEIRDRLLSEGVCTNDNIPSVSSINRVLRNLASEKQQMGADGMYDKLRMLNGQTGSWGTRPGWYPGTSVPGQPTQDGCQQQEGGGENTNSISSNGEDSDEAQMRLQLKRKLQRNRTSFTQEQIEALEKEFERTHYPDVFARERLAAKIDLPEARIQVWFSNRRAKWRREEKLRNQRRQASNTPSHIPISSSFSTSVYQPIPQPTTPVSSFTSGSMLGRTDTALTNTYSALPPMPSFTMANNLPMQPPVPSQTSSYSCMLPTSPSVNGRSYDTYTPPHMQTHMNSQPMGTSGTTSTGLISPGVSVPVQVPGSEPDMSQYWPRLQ

As for `OCCOCCOCCOCCOCCO`, the compound was called inactive in [1], in [2], in [3], in assay [4], in assay [5] and in assay [6]. Also, the outcome in [7], in assay [8], in assay [9], in assay [10], in assay [11] and in [12] was inactive. Also, the compound was classed as inactive in assay [13], in assay [14], in [15], in assay [16], in assay [17] and in [18]. Further, the call in assay [19] and in assay [20] was inactive.
Regarding `O=C(O)/C=C\C(=O)O`, the outcome in assay [1], in [2], in assay [3], in [4], in assay [5] and in [6] was inactive. Further, the result in [7], in assay [8], in assay [9], in assay [10], in assay [11] and in [12] was inactive. Moreover, the compound was classed as inactive in assay [13], in assay [14], in assay [16], in [17], in [18] and in [19]. The compound was classed as inactive in assay [20]. For the same compound, the AC50 (in general, the concentration at which the activity in the assay is half-maximal) in assay [15] was 41.1 µM (active).
Regarding `CCCC[N+]1(C)CCCC1`, the result in assay [1], in assay [2], in assay [3], in assay [4], in assay [5] and in assay [6] was inactive. The result in [7], in assay [8], in assay [9], in [10], in assay [11] and in assay [12] was inactive. The outcome in [13], in assay [14], in [15], in [16], in [17] and in assay [18] was inactive. Also, the result in [19] and in assay [20] was inactive.
For `CCCCNC(N)=O`, the outcome in [1], in assay [2], in assay [3], in assay [4], in [5] and in assay [6] was inactive. The result in assay [7], in assay [8], in assay [9], in [10], in [11] and in assay [12] was inactive. For the same compound, the compound was classed as inactive in assay [13], in assay [14], in [16], in assay [17], in assay [18] and in assay [19]. Also, the result in [20] was inactive. Moreover, the AC50 in assay [15] was 68.7 µM (active).
